Among all 220,000 compounds or so, about 910 (0.41%) were called active. Only a selection was taken, and actives are over-represented in it overall. Measured potencies and affinities stand elsewhere. A number with no mark means an inactive call.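 How the source made its calls: active means primary inhibition above the hit cutoff, then over 50% inhibition at one or more dose response concentrations (cut at about 23% in these data, passing the limit was not always enough); inconclusive means conflicting primary data, or primary hits not chosen for dose response; inactive means low primary inhibition, or under 50% at every dose.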

Aminopeptidase N (Plasmodium falciparum (isolate 3D7)), sequence (O96935 whole entry, looked up): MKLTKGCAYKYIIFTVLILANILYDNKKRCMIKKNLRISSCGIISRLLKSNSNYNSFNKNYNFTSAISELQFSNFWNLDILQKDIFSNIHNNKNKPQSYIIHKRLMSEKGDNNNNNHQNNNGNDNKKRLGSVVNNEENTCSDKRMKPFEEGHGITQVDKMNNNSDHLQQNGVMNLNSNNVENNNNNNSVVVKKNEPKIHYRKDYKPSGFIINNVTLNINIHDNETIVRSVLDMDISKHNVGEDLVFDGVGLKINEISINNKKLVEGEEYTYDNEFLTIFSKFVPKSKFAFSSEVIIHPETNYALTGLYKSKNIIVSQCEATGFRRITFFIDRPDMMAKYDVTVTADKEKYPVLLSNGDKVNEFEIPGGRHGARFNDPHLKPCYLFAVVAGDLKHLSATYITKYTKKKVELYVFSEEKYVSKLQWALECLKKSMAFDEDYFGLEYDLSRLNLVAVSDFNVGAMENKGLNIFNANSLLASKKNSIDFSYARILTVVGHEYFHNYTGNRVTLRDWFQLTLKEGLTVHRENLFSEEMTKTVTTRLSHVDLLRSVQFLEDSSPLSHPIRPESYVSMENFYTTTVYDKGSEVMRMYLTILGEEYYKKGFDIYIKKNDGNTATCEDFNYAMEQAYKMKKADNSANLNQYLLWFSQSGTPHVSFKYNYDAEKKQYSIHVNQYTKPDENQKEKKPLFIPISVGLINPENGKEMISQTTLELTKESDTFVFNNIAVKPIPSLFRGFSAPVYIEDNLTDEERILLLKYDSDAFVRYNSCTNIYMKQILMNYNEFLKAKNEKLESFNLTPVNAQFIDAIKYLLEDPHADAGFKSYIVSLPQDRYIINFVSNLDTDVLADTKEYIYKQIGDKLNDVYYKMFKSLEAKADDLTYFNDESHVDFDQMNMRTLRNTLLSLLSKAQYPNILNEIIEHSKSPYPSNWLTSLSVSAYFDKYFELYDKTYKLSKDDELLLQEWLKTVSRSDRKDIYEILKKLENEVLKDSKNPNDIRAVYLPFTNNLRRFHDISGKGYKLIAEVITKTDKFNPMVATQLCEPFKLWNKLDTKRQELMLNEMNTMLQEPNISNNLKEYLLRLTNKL

This assay concerns the target Aminopeptidase N (Plasmodium falciparum (isolate 3D7)) (UniProt O96935). The assay can be described thus: malaria alanyl aminopeptidase activity blockers – biochemical, fluorogenic H-Leu-NHMec substrate, 1536-well (AID 1445).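 Further: plate controls were DMSO full reaction for no effect and no enzyme background for full effect.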 The settings on record: recombinant M1AAP, H-Leu-NHMec fluorogenic kinetic assay; at 30 µM, active compounds read high unless noted.
With `O=C(CSc1nnc(-c2cc3ccccc3cc2O)n1Cc1ccco1)N1CCc2ccccc2C1`, the inhibition – broadly, the relative decrease from the control value, in per cent – was 10.2%.
Under `COCCNC(=O)CN(C(=O)Cn1nnc2ccccc21)c1ccccc1` stands 6.84%; under `COc1ccc(CCNC(=O)[C@@H](NC(=O)c2ccccc2F)C(C)C)cc1OC`, 0.88%; under `C=CCNC(=S)/N=c1/scc(C)n1C`, 6.8%.
The figure for `COc1cccc(Cn2nnc(C(=O)Nc3cc(C)ccc3OC)c2N)c1` is 7.36%; for `COc1ccc(C2/C=C\CN(Cc3ccco3)CC(=O)N2Cc2ccc(F)cc2)cc1` (centres undefined) it is 4.94%; for `CCOC(=O)N(CC)OC(=O)Nc1ccc(Cl)cc1` it is 2.39%.
As to `CCC(c1nnnn1Cc1ccco1)N1CCC(C(N)=O)CC1` (centres undefined), the inhibition was 10.1%.
Under `CC(C)CC(NC(=O)OC(C)(C)C)C(=O)NCc1ccccc1` (centres undefined) stands -0.35%; under `CC(=NCc1ccncc1)C1=C(O)c2ccccc2C1=O`, 23.6% (active); under `C=CCN=C1S/C(=C\c2ccc(Cl)cc2)C(=O)N1CC=C`, 3.89%.
For the molecule `CC(C)C(C)NC(=O)CSc1nc2scc(-c3ccco3)c2c(=O)n1-c1ccccc1` (centres undefined), the inhibition is 4.78%.
Under `CC1=CC(c2ccc(Cl)cc2)n2nc(N3C(=O)CCC3=O)nc2N1` (centres undefined) stands 14.2%; under `COc1ccc(-c2csc(/C(C#N)=C\c3ccc(O)c([N+](=O)[O-])c3)n2)cc1OC`, 3.12%.
The figure for `Cc1noc(NC(=O)c2cccc(C(F)(F)F)c2)c1Cl` is 1.44%; for `O=C(Nc1ccc(C(=O)NN2C(=O)c3ccccc3C2=O)cc1)c1ccccc1` it is 8.25%.
Regarding `COC(=O)c1c(C)oc(C)c1S(=O)(=O)N1CCCCC1`, the inhibition is 0.96%.
The figure for `CCOC(=O)N1CCN(c2c(N3CCN(c4ccccc4F)CC3)c(=O)c2=O)CC1` is 3.17%.
Under `CN1CCN(Cc2nc3ccccc3c(=O)n2Cc2nc(-c3ccc([N+](=O)[O-])cc3)cs2)CC1` stands 11.9%.
The figure for `Cc1ccc(S(=O)(=O)Nc2cc(-c3ccc(Cl)cc3)nn2C)cc1` is 4.66%.
Regarding `Cc1cc(NC(=O)c2ccc(N3CCCC3)c([N+](=O)[O-])c2)no1`, the inhibition is -2.39%.
The figure for `CCN(CC)Cc1c(O)c(Cl)cc2c3c(c(=O)oc12)CCCC3` is 9.62%.
Turning to `O=C(Nn1c(C2CC2)nc2ccccc2c1=O)c1ccco1`, the inhibition is 81.6% (active).
The figure for `Cc1sc2ncnc(SCc3ccc(C(=O)O)cc3)c2c1C` is 8.46%; for `COc1cc(C=O)ccc1OS(=O)(=O)c1ccc(NC(C)=O)cc1` it is 7.57%.
Under `CC(=O)Nc1ccc2nc(-c3ccncc3)[nH]c2c1` stands 10.3%.
With `Cc1ccsc1/C=N/NC(=O)c1ccc([N+](=O)[O-])cc1`, the inhibition was 4%.
The figure for `Cc1[nH]nc2c1C(c1ccc(-c3ccccc3C#N)o1)C(C#N)=C(N)O2` (centres undefined) is 23.4% (active); for `COC(=O)/C(C#N)=C/c1ccc(-c2ccc(S(N)(=O)=O)cc2)o1` it is -5.9%; for `Cc1cc(-c2n[nH]c(=S)n2/N=C/C=C/c2ccccc2)n[nH]1` it is 16.6%.
Consider `CSc1nc(N(C)CCO)c2sc3nc(-c4ccco4)c4c(c3c2n1)CCC4`, for which the inhibition was 11.4%.
The figure for `CCN(CC)CCSc1nc2ccc(OC)cc2[nH]1` is 1.77%.
Under `C=CCOc1c2ccc(C(=O)NCc3ccc(OC)cc3)cc2nn1C` stands 15.3%.
For `CCCCc1cc(=O)oc2c(CN3CCCC3)c(O)c(Cl)cc12`, the inhibition is 13.1%.
Under `CC(C)COC(=O)N(C)c1ccc(C(O)(C(F)(F)F)C(F)(F)F)cc1` stands 11.6%.
Under `Cc1ccc(Cc2cc(C)n[nH]c2=O)cc1` stands 9.53%; under `CCN(CC)Cc1c(O)ccc2c(-c3ccccc3)cc(=O)oc12`, 8.74%.
Consider `O=C(c1cnc2n(c1=O)CCS2)N(c1ccccc1)C1CCCCC1`, for which the inhibition is 3.16%.
For `Cc1c(N=Cc2ccncc2)c(=O)n(-c2ccccc2)n1C`, the inhibition was 1.24%.
Under `Cc1cccc(N2C(=O)CCC2=O)n1` stands -1.56%.
The figure for `NC(=O)C1CCCN(C(=S)Nc2ccccc2)C1` (centres undefined) is 0.97%.
Consider `COC(=O)C1=C(Nc2ccc(C)cc2)C=C(C)C(C(=O)OC)C1c1ccc(OC)cc1` (centres undefined), for which the inhibition was -4%.
As to `Cc1cc(N2CCN(c3ccccn3)CC2)n2c(nc3ccccc32)c1C#N`, the inhibition is -0.82%.
Under `COc1ccc(/C=N/N=C2/NC(=O)C(CC(=O)NC(C)C)S2)cc1` (centres undefined) stands 10.2%; under `COc1cc(/C=C2/C(=N)N3C=CSC3=NC2=O)ccc1OCCCOc1cc(C)ccc1C`, -5.49%.
Under `COc1ccccc1/C=C1\SC(=S)N(N2C(=O)CCCC2=O)C1=O` stands 3%; under `Cc1cc([N+](=O)[O-])ccc1NC(=S)NC(=O)Cc1ccccc1`, 23.7% (active).
Under `O=C1C(C2=NC(C(=O)O)C3C(=O)N(c4ccccc4)C(=O)C23)=C(O)c2ccccc21` (centres undefined) stands 10.7%; under `CSc1cc(-c2ccccc2)n(C)c(=O)c1C#N`, 3.47%; under `CC(C)C1C(C#N)=C(N)Oc2n[nH]c(-c3cccs3)c21` (centres undefined), 5.75%.
For the molecule `COc1cccc(NC(=O)C(Sc2nnc(-c3ccncc3)n2-c2ccc(Cl)cc2)c2ccccc2)c1` (centres undefined), the inhibition is -1.95%.
The figure for `CCOc1cc(/C=C/c2ccc3cccc([N+](=O)[O-])c3n2)cc(Cl)c1O` is 9.51%; for `COCc1cc(C)nc(N/N=C/c2ccc(-c3ccc(C(=O)O)c(Cl)c3)o2)c1C#N` it is 15.5%; for `CC(=O)Nc1ccc(/C(C)=N/NC(=O)c2ccc(F)cc2)cc1` it is 7.12%.
In the case of `CC1CCc2cccc3c2N1c1cc(C#N)c(C#N)cc1O3` (centres undefined), the inhibition is -3.31%.
The figure for `C=CCn1c(O)c(N=NC(=O)OCC)c2ccccc21` is 12.7%; for `C=CCn1c(=O)/c(=C/c2ccc(Cl)cc2)s/c1=C(/C#N)c1nnc2n1CCCCC2` it is 21.5%; for `O=C(O)c1ccccc1C(=O)NNc1cccc(Cl)n1` it is 0.28%.
Regarding `CCC(C)[C@H](NC(=O)Nc1ccc(C(C)=O)cc1)C(=O)OC` (some centres undefined), the inhibition was -5.32%.
Under `Cc1c2c(nc3c(C(=O)NC4CCCCC4C)cnn13)CCCC2` (centres undefined) stands 3.74%.
The figure for `O=[N+]([O-])c1cc2c(cc1/C=N/NS(=O)(=O)c1ccc(Br)cc1)OCO2` is 3.45%; for `CC(C)n1cc(/C=C2/SC(=O)N(CC(=O)N3CCCC3)C2=O)c2ccccc21` it is 7.08%; for `O=C(CCc1nc2ccccc2[nH]1)Nc1ccccc1F` it is -0.01%.
The figure for `Cc1ccc(C(=O)NCCN2CCNC2=O)cc1` is -8.25%; for `Cc1ccc(S(=O)(=O)NC2=NCN(CCN3CCOCC3)CN2)cc1` it is 2.01%.
On to `NS(=O)(=O)c1ccc(CCNC(=O)C2CCN(S(=O)(=O)c3ccc(Br)s3)CC2)cc1`, for which the inhibition is 2.64%.
Under `CN(C)S(=O)(=O)c1ccc(C(=O)OCCn2cnc3c2c(=O)n(C)c(=O)n3C)cc1` stands -2.31%; under `Cc1ccc(-c2[nH]ncc2/C=C(\C#N)C(=O)NC2CCCCC2)cc1`, 24.9% (active); under `Cc1ccc(Cn2c(O)c(N=O)c3ccccc32)cc1`, 4.37%.
The figure for `CCOP(=O)(OCC)C(Nc1ccccc1)c1ccco1` (centres undefined) is 0.74%.
The figure for `COc1cc(/C=C(\C#N)c2nc3ccccc3[nH]2)cc(OC)c1O` is 20.3%; for `CC1CCN(S(=O)(=O)c2ccc(NC(=O)CCN3C(=O)c4ccccc4C3=O)cc2)CC1` it is 4.02%; for `COc1ccc(C2=C/C(=C\c3ccc(OC(C)=O)cc3)C(=O)O2)cc1` it is -2.13%.
Take `COc1ccccc1NS(=O)(=O)c1cccc(NC(=O)Nc2ccccc2)c1`: the inhibition is 2.5%.
As to `CCOC(=O)c1cc2sccc2n1CC(=O)OC`, the inhibition was 5.03%.
`CCC(=O)N1N=C(c2c(-c3ccccc3)c3cc(Cl)ccc3[nH]c2=O)CC1c1ccco1` (centres undefined): the inhibition is 22.1%.
Consider `O=C(NC1CCN(C(=S)NCc2ccco2)CC1)C1CCCCC1`, for which the inhibition was 6.27%.
The figure for `O=C(CCN1CCN(C(=O)c2ccco2)CC1)Nc1ccc(F)cc1` is 1.29%.
Under `Cc1cccc(OCC(=O)N2CCN(C(=O)CCC3CCCC3)CC2)c1` stands 22.4%.
Under `CCC(=O)Nc1ccc(S(=O)(=O)Nc2cc(C)on2)cc1` stands -4.75%; under `COC(=O)N/N=C(\C)c1ccc(-n2ccnc2)cc1`, -0.5%; under `O=C(CSc1nccn1-c1ccc(Cl)cc1)Nc1ccc2c(c1)OCO2`, 1.54%.
Consider `CC(C(=O)c1c[nH]c(C(=O)N=CN(C)C)c1)c1ncc(C(F)(F)F)cc1Cl` (centres undefined), for which the inhibition is 0.78%.
Under `CSCCC(C(=O)Nc1ccc2c(c1)OCO2)N1C(=O)c2ccccc2C1=O` (centres undefined) stands 4.81%.
The figure for `O=C(CSc1nccn1-c1cccc(Cl)c1)Nc1ccc2c(c1)OCCO2` is 24.5% (active); for `COC(=O)CNC(=O)C(C)NC(=O)OCc1ccccc1` (centres undefined) it is 3.83%.
Regarding `Cc1nc(Cl)sc1C(=O)Nc1ccccc1`, the inhibition is 2.8%.
The figure for `CC(=O)Nc1ccc(/C=N/NC(=O)c2cc3cc(C)ccc3nc2C)cc1` is 2.63%.
`O=C(CCN1CCOCC1)Nc1cccc(Br)c1`: the inhibition was -4.3%.
As for `CC(=O)Oc1cc2oc(=O)c3c(c2cc1Cl)CCC3`, the inhibition is 38.1%.
Under `CC(=O)c1ccc(NC(=O)C(Cc2ccccc2)NC(=O)c2ccco2)cc1` (centres undefined) stands 4.11%; under `CCOC(=O)N1CCN(C(=O)c2ccc3c(c2)ncn3C2CCCC2)CC1`, 2.32%.
The figure for `O=P(Cc1cc(Br)cc(Br)c1OCCO)(c1ccccc1)c1ccccc1` is 5.71%; for `CCOc1ccc(C(Nc2cccnc2)c2cc(Cl)c3cccnc3c2O)cc1` (centres undefined) it is -6.83%.
